In paper PMC7826789 (International Journal of Molecular Sciences, 2021):

Key:
Settings in all cases: Compound Concentration (nM):1000
CSNK2A2 = test system: CSNK2A2
CTK = test system: T1, CTK
T1 construct: gene MATK

DAPK1 = test system: DAPK1
DAPK2 = test system: DAPK2
DAPK3 = test system: DAPK3
DCAMKL1 = test system: T2, DCAMKL1
T2 construct: gene DCLK1

DCAMKL2 = test system: T3, DCAMKL2
T3 construct: gene DCLK2

DCAMKL3 = test system: T4, DCAMKL3
T4 construct: gene DCLK3

DDR1 = test system: DDR1
DDR2 = test system: DDR2
DLK = test system: T5, DLK
T5 construct: gene MAP3K12

DMPK2 = test system: T6, DMPK2
T6 construct: gene CDC42BPG

DMPK = test system: DMPK
DRAK1 = test system: T7, DRAK1
T7 construct: gene STK17A

DRAK2 = test system: T8, DRAK2
T8 construct: gene STK17B

DYRK1A = test system: DYRK1A
DYRK1B = test system: DYRK1B
DYRK2 = test system: DYRK2
EGFR(E746-A750del) = test system: EGFR(E746-A750del)
EGFR(G719C) = test system: EGFR(G719C)
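Note: KINOMEscan scanMAX binding as percent activity remaining versus control; lower means stronger binding.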

Compound | Percent Control (CSNK2A2) | Percent Control (CTK) | Percent Control (DAPK1) | Percent Control (DAPK2) | Percent Control (DAPK3) | Percent Control (DCAMKL1) | Percent Control (DCAMKL2) | Percent Control (DCAMKL3) | Percent Control (DDR1) | Percent Control (DDR2) | Percent Control (DLK) | Percent Control (DMPK2) | Percent Control (DMPK) | Percent Control (DRAK1) | Percent Control (DRAK2) | Percent Control (DYRK1A) | Percent Control (DYRK1B) | Percent Control (DYRK2) | Percent Control (EGFR(E746-A750del)) | Percent Control (EGFR(G719C))
COc1ccc(COc2ccc(Cc3cnc(N)nc3N)cc2OC)cc1 [GW632580X] | 70% | 94% | 94% | 91% | 91% | 94% | 78% | 100% | 78% | 100% | 97% | 100% | 100% | 100% | 100% | 88% | 100% | 81% | 100% | 85%
NS(=O)(=O)c1ccc(N/N=C2\C(=O)Nc3ccc(Cl)cc32)cc1 [GW280670X] | 54% | 100% | 100% | 100% | 100% | 94% | 100% | 100% | 100% | 100% | 96% | 100% | 100% | 100% | 100% | 100% | 100% | 93% | 100% | 100%
C[C@@H](Oc1cc(-n2cnc3ccc(OC4CCN(C)CC4)cc32)sc1C(N)=O)c1ccccc1Cl [GSK579289A] | 8.4% | 100% | 29% | 49% | 28% | 70% | 83% | 89% | 92% | 90% | 78% | 100% | 80% | 100% | 93% | 100% | 100% | 49% | 92% | 81%
O=C(Nc1n[nH]c2nc(-c3ccc(O)cc3)c(Br)cc12)C1CC1 [SB-725317] | 85% | 100% | 55% | 34% | 34% | 89% | 100% | 3.5% | 98% | 100% | 100% | 100% | 23% | 100% | 95% | 24% | 7.4% | 6.6% | 91% | 100%
Cl.c1ccc(Cc2nc3ccc(Nc4ncnc5ccccc45)cc3[nH]2)cc1 [GR269666A] | 100% | 100% | 100% | 99% | 96% | 90% | 100% | 100% | 100% | 100% | 83% | 100% | 100% | 68% | 100% | 100% | 100% | 73% | 70% | 0%
CC(C)COC(=O)c1ccc2c(c1)/C(=C/Nc1ccc(S(N)(=O)=O)cc1)C(=O)N2 [GW416981X] | 1.5% | 100% | 24% | 9.4% | 9.8% | 38% | 100% | 4.6% | 100% | 100% | 14% | 100% | 100% | 0.3% | 5.5% | 26% | 45% | 18% | 82% | 4.6%
NS(=O)(=O)c1ccc(N/N=C2\C(=O)Nc3ccc(C(=O)NCc4ccncc4)cc32)cc1 [GW300657X] | 28% | 97% | 63% | 65% | 51% | 67% | 83% | 72% | 100% | 89% | 76% | 91% | 100% | 0.3% | 4.7% | 63% | 97% | 37% | 91% | 100%
NS(=O)(=O)c1ccc(Nc2ncc(-c3ccccc3)o2)cc1 [GW572399X] | 53% | 100% | 100% | 100% | 100% | 83% | 100% | 100% | 100% | 100% | 81% | 100% | 100% | 85% | 100% | 92% | 81% | 57% | 98% | 100%
COc1cccc(-n2ncc3c(N/N=C/c4ccncc4)ncnc32)c1 [GW784752X] | 2.9% | 99% | 100% | 94% | 93% | 86% | 100% | 71% | 100% | 100% | 82% | 100% | 100% | 73% | 87% | 18% | 95% | 17% | 75% | 90%
COc1ccc2cc(-c3c(-c4ccncc4)nc(-c4ccc(S(C)(=O)=O)cc4C)n3C)ccc2c1 [SB-633825] | 79% | 62% | 96% | 88% | 82% | 71% | 85% | 89% | 2% | 58% | 84% | 41% | 100% | 93% | 79% | 77% | 100% | 70% | 57% | 66%
Cc1cc(O)cc(C)c1/C=C/c1cncc(C(N)=O)c1 [GW435821X] | 78% | 98% | 100% | 100% | 100% | 87% | 100% | 100% | 40% | 74% | 90% | 100% | 100% | 100% | 100% | 93% | 100% | 75% | 69% | 89%
COc1cc2ncnc(Nc3ccc4c(cnn4Cc4ccccc4)c3)c2cc1OC.Cl [GW282449A] | 100% | 84% | 100% | 100% | 100% | 100% | 100% | 100% | 91% | 100% | 87% | 100% | 100% | 100% | 100% | 100% | 97% | 87% | 6.7% | 0%
COc1cc(C=NNc2ncnc3c2cnn3-c2ccccc2)ccc1O [GW513184X] | 5.6% | 100% | 100% | 100% | 100% | 90% | 100% | 100% | 100% | 100% | 96% | 100% | 100% | 83% | 71% | 53% | 66% | 28% | 26% | 58%
NS(=O)(=O)c1ccc(N/N=C2\C(=O)Nc3ccc(C(=O)NCCc4c[nH]cn4)cc32)cc1 [GW300660X] | 1.4% | 100% | 44% | 100% | 15% | 65% | 100% | 100% | 100% | 100% | 100% | 100% | 100% | 3.8% | 12% | 50% | 100% | 11% | 100% | 100%
CN(C)CCNC(=O)Nc1ccc(N(C)c2ccnc(Nc3ccc(CS(C)(=O)=O)cc3)n2)cc1.Cl [GW830900A] | 62% | 86% | 94% | 100% | 100% | 89% | 100% | 100% | 73% | 17% | 67% | 91% | 100% | 100% | 100% | 100% | 100% | 85% | 92% | 96%
COc1cccc(-c2c[nH]c3c(N/N=C/c4ccncc4)ncnc23)c1 [GW814408X] | 1.5% | 100% | 100% | 100% | 100% | 100% | 100% | 56% | 86% | 60% | 87% | 82% | 100% | 17% | 32% | 7.6% | 24% | 8.3% | 12% | 27%
COc1cc(C)c(N(C)C(=O)CN(C)C)cc1Nc1nc(Nc2cccc(F)c2C(N)=O)c2cc[nH]c2n1 [GSK2219385] | 81% | 100% | 85% | 73% | 71% | 78% | 100% | 100% | 78% | 100% | 80% | 99% | 84% | 88% | 83% | 60% | 100% | 100% | 100% | 98%
NS(=O)(=O)c1ccc(N/N=C2\C(=O)Nc3ccc(-c4cnco4)cc32)cc1 [GW276655] | 7% | 78% | 60% | 70% | 56% | 78% | 87% | 100% | 100% | 100% | 100% | 94% | 72% | 60% | 36% | 2.5% | 79% | 4% | 100% | 83%
O=C1Nc2ccc(C(=O)c3ccco3)cc2C1=Cc1cc(Cl)c(O)c(Cl)c1 [GW406108X] | 19% | 92% | 22% | 9.2% | 10% | 80% | 94% | 100% | 100% | 93% | 42% | 100% | 100% | 80% | 32% | 0.4% | 1.9% | 41% | 86% | 73%
Cl.O=C(Nc1ccc(Oc2ccc3[nH]c(NC(=O)c4ccco4)nc3c2)cc1)Nc1cc(C(F)(F)F)ccc1F [GW683134A] | 91% | 100% | 100% | 83% | 89% | 87% | 100% | 82% | 0% | 5.1% | 86% | 82% | 100% | 100% | 100% | 100% | 93% | 83% | 92% | 100%
